# Most compounds without a hit are left out; they make up all but 7.4% or so of the library.
# NPC1 prom act = qHTS Assay for NPC1 Promoter Activators; Huh7 NPC1 promoter luciferase reporter, 24 h; Potency, µM (titrated, usually from 9.22 µM), inactives show at the highest dose activation, hits mostly activators; 320,000 tested, 2.4% active; note: % of control where 0% means no effect; nearly all actives have a fitted effect of over 60% in size
#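 Quantitative HTS used a cell-based reporter: Huh7 cells stably bearing the NPC1 promoter upstream of luciferase were treated with compounds for 24 h, and promoter activation was read as luminescence.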
# p53 reactivator = qHTS assay for re-activators of p53 using a Luc reporter. H1299 p53-A138V BP100-luciferase reporter, luminescence, 24 h. Potency, µM (top dose mostly 92.2 µM), for inactives: top-dose activity change, positive = activation, actives largely listed as activators. 320,000 tested, 0.063% active; note: % of control where 0% means no effect; nearly all actives have a fitted effect of over 45% in size
#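 H1299 (p53-null), stable ts p53-A138V + BP100-Luc; 1000 cells/well, Opti-MEM/10% FBS; cpd 4 pt, 1:5; 24 h, 37 deg C, 5% CO2; detection reagent 10 min RT; luminescence.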
# ELG1 genotoxic = qHTS screen for small molecules that induce genotoxicity in human embryonic kidney (HEK293T) cells expressing luciferase-tagged ELG1; HEK293T ELG1-luciferase reporter, luminescence, 16 h; Potency, µM (top dose mostly 46 µM), inactives show at the highest dose activity change, positive = activation, hits mostly activators; 330,000 tested, 1.3% active; AID 504466, 2011; note: % of control where 0% means no effect; nearly all actives have a fitted effect of over 60% in size
#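 HEK293T cells expressing luciferase-tagged ELG1 were treated with compound or DMSO for 16 hr at 37°C. Luciferase activity was then read after 30 min with ONE-Glo at room temperature; rising signal flags genetic stress.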
# SMN2 splice enh = qHTS Assay for Enhancers of SMN2 Splice Variant Expression; HEK293 SMN2-luciferase splicing reporter, luminescence, 30-36 h; Potency, µM (titrated, usually from 46.1 µM), inactives show top-dose activity change, positive = activation, most hits filed as activators; 210,000 tested, 2.8% active; AID 1458, 2008; note: % of control where 0% means no effect; nearly all actives have a fitted effect of over 55% in size
#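 HEK293 cells carry an SMN2 […]–luciferase reporter in which exon 7 inclusion puts luciferase in frame. Cells were plated 10-12 h before compound addition, then incubated 30-36 h at 37C. ONE-Glo luminescence was read; sodium butyrate at 4.5 mM final served as control.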
# FLuc modulator = qHTS profiling assay for firefly luciferase inhibitor/activator using purifed enzyme and Km concentrations of substrates (counterscreen for miR-21 project) | Luciferin 4-monooxygenase (Photinus pyralis), P08659 | purified FLuc, Km substrates, luminescence inhibition | Potency, µM (doses to about 57.5 µM), for the others: top-dose activity change, negative = inhibition, actives largely listed as inhibitors | 360,000 tested, 6.9% active;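 note: plate controls were vehicle for no effect and reference inhibitor for full effect; nearly all actives have a fitted effect of over 55% in size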
# Target sequence (P08659 whole entry, looked up): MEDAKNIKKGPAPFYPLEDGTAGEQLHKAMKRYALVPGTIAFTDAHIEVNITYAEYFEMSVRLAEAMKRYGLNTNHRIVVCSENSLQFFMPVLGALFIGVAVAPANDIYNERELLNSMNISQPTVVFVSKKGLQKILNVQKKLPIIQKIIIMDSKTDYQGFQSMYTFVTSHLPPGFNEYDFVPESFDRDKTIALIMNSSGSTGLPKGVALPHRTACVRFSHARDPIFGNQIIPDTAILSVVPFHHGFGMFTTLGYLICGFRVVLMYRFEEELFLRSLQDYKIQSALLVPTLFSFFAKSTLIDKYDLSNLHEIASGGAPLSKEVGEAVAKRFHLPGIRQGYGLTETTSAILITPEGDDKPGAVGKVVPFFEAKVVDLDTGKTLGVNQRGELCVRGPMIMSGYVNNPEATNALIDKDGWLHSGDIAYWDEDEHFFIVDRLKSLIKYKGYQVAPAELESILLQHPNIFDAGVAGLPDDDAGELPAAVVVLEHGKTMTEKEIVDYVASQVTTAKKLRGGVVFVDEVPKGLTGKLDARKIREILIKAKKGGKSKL
#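 Purified P. pyralis luciferase, 10 nM final, with Km-level 10 uM D-luciferin and 10 uM ATP in 50 mM Tris acetate pH 7.5, 10 mM Mg acetate, 0.01% Tween-20, 0.05% BSA; 6-point qHTS titration about 60 µM downward; luminescence read.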
# Rab9 promoter act = qHTS Assay for Rab9 Promoter Activators. 320,000 tested, 2.8% active. AID 485297, 2010. Huh7 Rab9 promoter-luciferase reporter, luminescence, 24 h. Potency, µM (titrated, usually from 9.22 µM), for inactives: at the top dose activation, negative = inhibition, usual class: activators; note: % of control where 0% means no effect; nearly all actives have a fitted effect of over 60% in size
#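 Stable Rab9-luc Huh7, 1500 cells/well, 2 h settle; cmpd in DMSO, 24 h, 37 °C/5% CO2; luciferase reagent 10 min RT; luminescence.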
# * hit, by the source's call; ? = inconclusive; nt = no result shown; [ ] = another dose, or the depositor's remark. Calls come from the whole dose curve; as a rule, active = well fitted curve in the direction sought with a large enough effect; inconclusive = small, poorly fitted or top-dose-only effect, or another doubt; inactive = no such curve, though single readings can be large; an effect the other way counts as inactive or inconclusive. Potency is the fitted concentration of half-maximal effect.
SMILES,NPC1 prom act,p53 reactivator,ELG1 genotoxic,SMN2 splice enh,FLuc modulator,Rab9 promoter act
O=C(CSc1ccc(F)cc1)Nc1cccc(S(=O)(=O)N2CCOCC2)c1,nt,2%,-4%,nt,nt,nt
Cc1ccc(NC(=O)Cn2c(=O)oc3cc(S(=O)(=O)N4CCCCC4)ccc32)c(Cl)c1,nt,nt,nt,-43%,-19%,nt
Cc1ccccc1NC(=O)Nc1ccccc1C(N)=O,-1%,0%,7%,nt,-12%,-2%
COc1ccc(CCNC(=O)CSc2nc3ccccc3nc2Cc2ccc(Cl)cc2)cc1OC,nt,nt,nt,nt,-7%,nt
C/C(=N/OC(=O)c1c(F)cccc1F)c1nccs1,-4%,13%,-8%,4%,4.8µM*,-1%
N#C/C(=C(/O)COc1ccccc1)c1nc2ccccc2s1,-1%,-4%,-6%,2%,19µM*,-1%
O=C(Nc1cccc(C(=O)N2CCCCC2)c1)c1ccc(Cl)cc1,16%,3%,-2%,nt,?,26%
O=C(CNC(=O)c1cccs1)c1ccc([N+](=O)[O-])cc1,?,?,?,?,24µM*,2.8µM*
Cc1cc(C)c(NC(=O)C(=O)NCCc2csc(-c3ccc(F)cc3)n2)c(C)c1,nt,nt,nt,nt,-9%,nt
O=C(O)CCCSc1nc2ccccc2s1,nt,nt,nt,2%[9.22 µM],nt,nt
O=C(/C=C/c1ccc(-c2ccccc2[N+](=O)[O-])o1)c1ccccc1,16%,25%,13%,-20%,24µM*,3%
c1cnc2c(SCc3ccc(-c4nnco4)cc3)cccc2c1,?,?,6%,-1%,24µM*,?
COc1ccc2nc(C(C)O)[nH]c2c1 (stereo not given),2%,-2%,0%,9%,-6%,-1%
COc1ccc(NC(=O)Cc2nnc(SCC(=O)Nc3ccccc3)n2C)cc1,3%,7%,2%,nt,17µM*,6%
CC(C)C(NC(=O)c1ccccc1F)C(=O)OCC(=O)c1ccc(F)cc1 (stereo not given),1%,3%,7%,-2%,3µM*,?
CCOc1ccc(C(=O)NCC(c2ccc(Cl)cc2)N2CCCCC2)cc1 (stereo not given),nt,nt,nt,nt,-1%,nt
O=C(COC(=O)CCCNC(=O)c1ccc(Cl)cc1)Nc1ccc(Br)cc1,-1%,5%,2%,0%,3.4µM*,0%
Cc1ccc(Sc2ncccc2C(=O)NCc2cc([N+](=O)[O-])ccc2O)c(C)c1,4µM*,?,?,nt,8.5µM*,4µM*
CCn1cc(CN2CCC(n3nccc3NC(=O)c3ccccc3C)CC2)cn1,-1%,13%,2%,nt,2%,4%
Cc1cc(C)cc(C(=O)N[C@@H](C)C(=O)N2CCC3(CC2)NCCc2[nH]cnc23)c1,0%,-2%,-3%,nt,1%,-6%
COc1ccc(CNC(=O)CNC(=O)c2ccc(Br)o2)cc1OC,-1%,6%,0%,nt,-1%,16%
Cc1nn2cc(-c3cccc(Cl)c3)cnc2c1Br,-10%,-1%,?,?,?,2%
COC(=O)c1sc(NC(=O)c2ccco2)nc1C,14%,9%,16%,8%,?,22%
c1ccc(CSc2ccc(-c3cccs3)nn2)cc1,3.2µM*,?,?,16µM*,1.9µM*,2.8µM*
COc1cccc(-c2nnc(-c3ccc(C)o3)o2)c1,1.1µM*,?,?,2.8µM*,1.7µM*,0.71µM*
SMILES,NPC1 prom act,p53 reactivator,ELG1 genotoxic,SMN2 splice enh,FLuc modulator,Rab9 promoter act
Cc1ccc(CNC(=O)c2ccc[nH]2)cc1,-12%,2%,3%,5%,-3%,2%
Cc1ccccc1OCc1nnc(SCC(=O)Nc2ccc(N3CCOCC3)c(Cl)c2)n1C,4%,2%,-1%,-1%,19µM*,-2%
O=C(NCc1cccc(F)c1)c1ccc(CS(=O)c2ccccc2Cl)o1 (stereo not given),nt,nt,nt,nt,0%,nt
CC(=O)Oc1ccc2c(=O)c(-c3ccccc3)coc2c1,?,?,0%,25µM*,13µM*,?
CCc1cc2c(=O)n(CC(C)C)cnc2s1,?,?,-1%,14µM*,?,?
Cc1ccc(C(=O)OCC(=O)N2CCC(C)CC2)cc1S(=O)(=O)N1CCCCC1,0%,-14%,3%,nt,17µM*,3%
N#CCCN(C(=O)COC(=O)CCNS(=O)(=O)c1ccccc1)c1ccccc1,-1%,5%,0%,nt,nt,1%
COCCCN=Cc1c(-c2ccccc2)[nH]n(-c2nc3ccccc3s2)c1=O,-6%,11%,1%,nt,15µM*,1%
CS(=O)(=O)N1CCC[C@@]2(CCN(Cc3ccccc3)C2)C1,nt,nt,nt,-12%,nt,nt
O=c1[nH]c(/C=C/c2ccccc2Cl)nc2ccccc12,?,?,2.1µM*,nt,0.85µM*,0.4µM*
O=C(CSc1nnc(-c2cccs2)o1)c1cccs1,1.6µM*,17%,?,-2%,9.5µM*,2.8µM*
Clc1ccccc1Nc1nc(-c2ccncc2)nc2ccccc12,-4%,-4%,-3%,nt,0%,-6%
O=C(Nc1ccccc1)c1ccc(COc2ccccc2)cc1,?,3%,8%,9%,-13%,?
O=C1COc2ccc(-c3csc(NCC4CCCO4)n3)cc2N1 (stereo not given),5%,14%,11%,-24%,17µM*,27%
O=C(NCCc1ccccn1)c1cc2ccccc2o1,3.5µM*,?,?,nt,?,?
CC1CCc2c(sc3ncnc(NCc4cccnc4)c23)C1 (stereo not given),6%,-2%,0%,29%,27µM*,-8%
COc1ccc(CN(C(=O)c2oc3ccc(F)cc3c2C)C2CCS(=O)(=O)C2)cc1 (stereo not given),-4%,-18%,-7%,nt,1%,0%
COc1ccc(-c2cc3ccccc3oc2=O)cc1NC(=O)c1ccc(Br)o1,?,16%,?,3.2µM*,2%,?
O=C(NCc1cccc2ccccc12)[C@H]1C[C@@H]1[C@H](NP(=O)(c1ccccc1)c1ccccc1)c1ccccc1,nt,nt,nt,-31%,nt,nt
Cc1ccc(NC(=O)C2OCCc3ccccc32)cc1C (stereo not given),24%,7%,?,nt,15µM*,?
O=C(N/N=C/c1ccccc1O)NC12CC3CC(CC(C3)C1)C2,?,?,?,nt,21µM*,6.3µM*
Cc1nn(-c2ccc(Cl)c(Cl)c2)c(=O)c2ccccc12,26%,8%,4%,-4%,-19%,19%
CN1CCN(C(=O)c2cccc(COc3cc(Cl)ccc3Cl)c2)CC1,3.2µM*,?,?,10µM*,?,1.1µM*
Cc1ccc(C(=O)Nc2ncccc2S(=O)(=O)c2ccccc2)cc1,2.8µM*,?,?,nt,11µM*,2.8µM*

# Assay outcomes as filed in PubChem.
